# Screens (PubChem BioAssay)
# Marburg entry inh: inhibitors of Marburg virus binding or cell entry; Marburg virus pseudotyped entry inhibition, cell reporter; Potency, µM (top dose mostly 37.8 µM), most hits filed as inhibitors; hit rate 1.8% among 300,000; AID 540276; calls by dose curve; tested in HEK293 cells
# FMDV inh: blocks foot and mouth disease virus. FMDV antiviral cell-based qHTS. Potency, µM (series often up to 57.9 µM), usual class: inhibitors. hit rate 1.2% among 410,000; calls by dose curve; tested in HEK293T cells; note: read-out not given here; nearly all actives have a fitted effect of over 45% in size
# VACV mCherry inh: inhibitors of vaccinia virus infection (mCherry reporter signal); Potency, µM (top dose mostly 36.5 µM), usual class: inhibitors; hit rate 0.63% among 310,000; Vaccinia virus mCherry reporter infection, fluorescence; calls by dose curve; tested in A549 cells; note: nearly all actives have a fitted effect of over 35% in size
# Vaccinia Venus: vaccinia inhibition (Venus reporter) | Vaccinia virus Venus reporter expression, fluorescence | Potency, µM (titrated, usually from 36.5 µM), usual class: inhibitors | hit rate 0.46% among 330,000 | AID 720580; calls by dose curve; tested in A549 cells; note: nearly all actives have a fitted effect of over 30% in size
# HCMV inh: inhibitors of human cytomegalovirus; HFF cells, HCMV-luciferase reporter, 72 h; active compounds read low; activity change, negative = inhibition, % at 57.5 µM; hit rate 4.5% among 410,000; in the data active = activity change below about -60%; inconclusive = no clear call, values can overlap the other calls; inactive = above about -39%
#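 Luciferase read-out from HCMV-luciferase-infected HFFs (MOI 1 PFU/cell) 72 h post infection at 37C; compounds added after 16 h cell attachment; activity normalized between buffer-only basal and Salinomycin (10uM) inhibitor controls.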
# LASV entry inh: inhibitors of Lassa virus binding or cell entry; Lassa virus pseudotype entry inhibition, cell reporter; Potency, µM (highest dose often 37.9 µM), hits mostly inhibitors; hit rate 1.2% among 300,000; calls by dose curve; tested in HEK293 cells; note: nearly all actives have a fitted effect of over 50% in size
# Hits are given with their value; 0 = inactive; ? = inconclusive; - = not tested or not shown; ! = repeats disagree; [ ] = another dose, or the depositor's remark. Only some compounds are listed: those with a hit (about 6.5% of all), similar ones and a draw of the others.
SMILES,Marburg entry inh,FMDV inh,VACV mCherry inh,Vaccinia Venus,HCMV inh,LASV entry inh
COc1cc(OC)c(N(C)C(=O)c2cn(C3CCCC3)c(=O)c3c2c2ccccc2n3C)cc1Cl,?,0,0,0,?,?
O=C(O)Cn1cnc2c(OCc3ccccc3)ncnc21,-,0,0,0,0,-
O=C(CN1CCN(c2ccccn2)CC1)N1c2ccccc2CCc2ccccc21,0,0,-,-,0,0
CC1CCCCN1S(=O)(=O)c1ccc(C(=O)Nc2nnc(-c3ccco3)o2)cc1 (configuration not stated),?,0,?,?,-70.2,?
CCCCCCCCCCCCCC(=O)Nc1ccc(/C=C/c2ccnc3ccccc23)cc1,-,-,0,0,-,-
Cc1cccc(N2CCN(C(=O)C(NS(=O)(=O)c3cccs3)c3ccccc3)CC2)c1C (configuration not stated),0,0,?,0,0,2.59µM
Cc1ccc(NC(=O)C2CCCN2S(=O)(=O)c2ccc3nc(-c4ccccc4)[nH]c3c2)cc1F (configuration not stated),-,?,0,0,-84,?
CC(C)NC(=O)NC1N=NC(Nc2ccc(Cl)cc2)=N1 (configuration not stated),0,-,-,-,-,-
O=C(Cc1ccccn1)N1CC(=O)N2[C@H](CO)[C@@H](c3ccc(Br)cc3)[C@H]2C1,-,-,-,-,-101.1,-
Cc1ccc2sc(N(CCCN(C)C)C(=O)c3ccco3)nc2c1C,-,0,0,0,-62,0
OC(c1ccccc1)(c1ccccc1)C1CCN(CCCOc2cccc(C(F)(F)F)c2)CC1,-,-,-,-,-66,-
COc1cc(Cl)c(C)cc1Nc1nc2ccccc2c2nnc(C)n12,-,0,0,0,0,0
CC1(Cc2ccc(Cl)cc2)C(=O)Nc2ccc(-c3cccnc3)cc21 (configuration not stated),-,0,0,0,-66,-
Cc1cc(NC(=O)c2cc(-c3ccco3)on2)nn1Cc1ccc(Cl)cc1,0,0,0,?,?,?
Cn1c(SCC(=O)c2cc3ccccc3o2)nnc1-c1ccccc1,-,0,0,0,-60,-
Cc1nc2ccccc2n1Cc1ccccc1,-,0,-,-,0,-
O=C(NCCOc1nc(N2CCCCC2)nc(N2CCCCC2)n1)Nc1ccccc1,?,0,0,0,?,0
CC(C)Cn1c(N)c(C(=O)COC(=O)c2ccc(Cl)cc2)c(=O)n(C)c1=O,0,0,0,0,?,0
COc1cc(Br)cc(/C=C/c2ccc3cccc(O)c3n2)c1O,-,0,-,-,0,-
O=C(NC1CCN(Cc2ccccc2)CC1)c1ccc(Cn2c(=S)[nH]c3ccc(N4CCOCC4)cc3c2=O)cc1,2.82µM,0,0,0,0,?
O=c1c(O)c(-c2cc(O)c(O)c(O)c2)oc2cc(O)cc(O)c12,22µM,0,0,0,?,?
COc1ccc(NC(=O)c2c(NCc3ccc(OC)c(OC)c3OC)sc3c2CCC3)c(OC)c1,-,?,0,0,0,0
CCCCCCCCCCOC(=O)Cn1c(COc2ccccc2OC)[n+](C)c2ccccc21,2.5µM,?,?,14µM,?,?
CCSc1ccc(-c2nn(-c3ccccc3)cc2/C=C(/C#N)C(=O)NC)cc1,0,0,0,0,0,0
CC(=O)c1ccc(NC(=O)Cn2c(=O)c3cccn3c3ccccc32)cc1,-,0,0,0,?,1.78µM
SMILES,Marburg entry inh,FMDV inh,VACV mCherry inh,Vaccinia Venus,HCMV inh,LASV entry inh
Cc1ccc(NC(=O)ON=C2CCCC2)cc1,10µM,0,0,0,0,1.41µM
CC(C)c1ccc(NC(=O)CN2CCN(c3ccccn3)CC2)cc1,-,0,-,-,0,-
COc1cc(/C=N/NC(=O)CN(CCc2ccccc2)S(=O)(=O)c2ccc(NC(C)=O)cc2)cc(OC)c1OC,0,?,0,0,0,18µM
COc1ccc(NC(=S)N2CCN(C/C=C/c3ccccc3)CC2)cc1,?,0,?,0,-65,0
COC(=O)c1cccc(NC(=O)CSc2nc3cccnc3n2C)c1,?,16µM,0,?,?,0
CCN(c1ncnc2c1cnn2-c1cccc(Cl)c1)C1CCCCC1,-,0,0,0,?,?
COc1cc(C#Cc2c(-c3cncn3C)n(C)c3ccc(-c4cc(OC)c(OC)c(OC)c4)cc23)cc(OC)c1,-,0,?,11µM,0,-
Cn1c(=O)c2c(nc(NCc3ccccc3)n2Cc2ccccc2)n(C)c1=O,0,0,0,?,0,0
COc1ccc2c3c([nH]c2c1)[C@@H](CO)N(C(=O)C1CCOCC1)CC31CCN(Cc2nccs2)CC1,-,-,-,-,0,-
Cc1nn(-c2ccccc2)c(-n2cccc2)c1C(=O)N1CCN(c2ccccc2)CC1,0,0,0,0,0,0
Cc1cc(C)c(S(=O)(=O)Nc2ccc(-c3ccc(N4CCCCCC4)nn3)cc2)c(C)c1,-,0,0,0,0,0
O=C(Cn1c(=O)c2cccn2c2ccccc21)NCc1cccc(F)c1,0,0,0,0,?,0
O=C(CCc1ccccc1)NCc1nc2cccnc2n1Cc1ccc(F)cc1,-,0,0,0,?,0
CC1CCN(S(=O)(=O)c2ccc3[nH]ccc3c2)CC1,-,0,0,0,-93.7,0
O=C(COC(=O)c1cccnc1)Nc1ccc2c(c1)OCO2,-,0,-,-,-84,-
COc1cc2cc(CN(CCc3cccc(C)c3)C(=S)NCCCN3CCOCC3)c(=O)[nH]c2cc1OC,10µM,0,0,?,-82,?
COc1ccc(-n2cc(C(=O)N(C)c3cc(C)ccc3OC)c3ccccc3c2=O)cc1,-,0,0,0,-85,0
COc1ccc(C(=O)O/N=C(\N)Cc2cccs2)cc1OC,?,0,0,0,0,1.8µM
Cn1c(N2CCN(S(=O)(=O)c3ccc(Cl)cc3)CC2)nc2ccccc21,0,?,0,0,-61,0
Cc1cc(O)c(CN2CCN(c3ccc(F)cc3)CC2)c2oc(=O)cc(C)c12,0,0,0[7.34 µM],0[7.34 µM],0,0
Cc1cccc(N2CCN(S(=O)(=O)c3ccc4c(c3)C(C(C)C)C(=O)N4)CC2)c1C (configuration not stated),-,0,?,0,?,1.3µM
C/C(=N\Nc1nc2ccccc2[nH]1)c1ccc2c(c1)OCCO2,?,0,0,0,0,?
CN(C(=O)c1cnn(-c2ncc3c(n2)-c2ccccc2CCC3)c1C1CC1)C1CCOC1 (configuration not stated),-,0,0,0,-,-
CCCCC[C@H](C)N1C[C@H](COCc2ccccc2)Oc2cc(N3CC[C@@H](N(C)C)C3)ccc2S1(=O)=O,-,0,0,0,-100.6,-
Cc1ccc(CN(C(=O)COc2cccc([N+](=O)[O-])c2)c2ccccn2)cc1,?,0,0,0,0,0
Cc1ccccc1S(=O)(=O)Cc1ccc(C(=O)N2CCN(c3cccc(Cl)c3)CC2)o1,?,0,0,0,0,?
COc1ccccc1C(=O)Nc1nnc(-c2ccc3c(c2)CCCC3)o1,-,0,0,0,-75.6,-
